An excerpt weighted towards active compounds, which were near 19% of everything screened.
KB-3-1 cytotox = KB-3-1 parental cell cytotoxicity | KB-3-1 viability, CellTiter-Glo ATP luminescence, 72 h | Potency, µM (top dose mostly 46.1 µM), actives largely listed as cytotoxic | 1.4% of 400,000 active | AID 1347075; also: nearly all actives have a fitted effect of over 60% in size
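Screening of KB-3-1 cells (DMEM, 10% FBS, phenol-red free) ran from lowest to highest compound concentration; after 72 h at 37 °C viability was read luminescently and curves fitted.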
TDP1 cell noCPT = qHTS for Inhibitors of human tyrosyl-DNA phosphodiesterase 1 (TDP1): qHTS in cells in absence of CPT. Potency, µM (doses to about 46.2 µM), for the others: at the top dose activity change, negative = growth inhibition, actives largely listed as inhibitors. AID 686978, 2013. 15% of 420,000 active. DT40 Tdp1-/- hTDP1 cells, no CPT, ATP luminescence, 48 h; also: nearly all actives have a fitted effect of over 55% in size
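Chicken DT40 Tdp1-/- cells complemented with human TDP1, screened without camptothecin (DMSO vehicle only), 400 cells/well. Compounds pin-transferred, cells incubated at 37 °C for at least 48 hr. Growth read as ATP-dependent luminescence (CellTiter-Glo, 30 min at RT).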
HT1080NT lethal = kills 2HG-producing HT-1080-NT fibrosarcoma cells; 1.6% of 360,000 active; HT-1080-NT fibrosarcoma viability, CellTiter-Glo ATP luminescence, 48 h; Potency, µM (doses to about 46.1 µM), inactives show at the top dose activity, negative = less viability, usual class: cytotoxic;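 also: NT is the 2HG producing partner of a matched IDH1 knockdown line; 0% = DMSO-treated cells and -100% = media-only wells without cells; nearly all actives have a fitted effect of over 55% in size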
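Viability of the 2HG-overproducing fibrosarcoma line after 48 hours of compound exposure at 37 degrees C was determined by luminescence with CellTiter-Glo, and concentration-effect curves were then fitted and categorized.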
TDP1 cell CPT = growth inhibition of DT40 Tdp1-/-;hTDP1 cells with camptothecin (screen for TDP1 inhibitors). chicken DT40 Tdp1-/-;hTDP1 cells + 20 nM CPT, ATP luminescence, 48 h. Potency, µM (top dose mostly 46.2 µM), without a hit: at the top dose activity change, negative = growth inhibition, actives largely listed as inhibitors. 12% of 420,000 active; also: nearly all actives have a fitted effect of over 55% in size
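Cell growth measured by CellTiter-Glo luminescence after a minimum 48 h, 37 C compound exposure with 20 nM CPT in Tdp1-knockout DT40 cells stably expressing hTDP1, seeded 400/well; qHTS titration format.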
HT1080 IDH1KD tx = kills HT-1080 cells with IDH1 knockdown | HT-1080 IDH1 knockdown viability, ATP luminescence, 48 h | Potency, µM (doses to about 46.1 µM), inactives show top-dose activity, negative = toxicity, actives largely listed as cytotoxic | 2% of 360,000 active | AID 686971;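 also: 0% = DMSO wells and -100% = cell-free medium wells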
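Knockdown cells (IDH1KD HT-1080) received compounds 2 h after plating at 750 cells/well and were kept 48 h at 37 °C in 5% FBS RPMI. A CellTiter-Glo luminescence read gave % activity for curve fitting.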
KB-V1 MDR tox = kills drug-selected multidrug resistant KB-V1 cells; KB-V1 MDR cells viability, CellTiter-Glo, 72 h; Potency, µM (doses to about 46.1 µM), actives largely listed as cytotoxic; 3.4% of 400,000 active; also: nearly all actives have a fitted effect of over 60% in size
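Compound-treated KB-V1 multidrug-resistant cells, 72 h, 37 degrees C; viability by CellTiter-Glo. Fitted qHTS curves give the values.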
The depositor's hits bear a star; [ ] = another dose, or the depositor's remark. Calls follow the shape of the dose curve; as a rule, active = well fitted curve in the direction sought with a large enough effect; inconclusive = small, poorly fitted or top-dose-only effect, or another doubt; inactive = no such curve, though single readings can be large; an effect the other way counts as inactive or inconclusive. Unless noted, % is scaled to controls: 0 for no effect and ±100 for the full control effect; potency is read from the fitted curve at half-maximal effect.

Screening COc1ccccc1C1CN(Cc2cccc(C)n2)Cc2ccccc2O1 (stereo not given) returned TDP1 cell noCPT 16µM* and TDP1 cell CPT -30%[9.04 µM].
Nc1c(C(=O)O)ccc2c1C(=O)c1ccccc1C2=O was read as KB-3-1 cytotox inconclusive, TDP1 cell noCPT inconclusive, HT1080NT lethal -23%, TDP1 cell CPT -8%, HT1080 IDH1KD tx -21% and KB-V1 MDR tox inconclusive.
`COc1ccc([C@H]2CC(=O)C=C(c3ccccc3Oc3ccccc3)C2)cc1` gave KB-3-1 cytotox inactive, TDP1 cell noCPT inconclusive, HT1080NT lethal -20%, TDP1 cell CPT inconclusive, HT1080 IDH1KD tx -6% and KB-V1 MDR tox inactive.
Screening CCCNC(=O)C1CCN(S(=O)(=O)c2ccc3c(c2)OCCO3)CC1 returned KB-3-1 cytotox inactive, TDP1 cell noCPT 3%, HT1080NT lethal 3%, TDP1 cell CPT -5%, HT1080 IDH1KD tx 2% and KB-V1 MDR tox inactive.
`Cc1ccc(-c2nc3ccccc3[nH]2)cc1NC(=O)c1sc2cc(Cl)ccc2c1Cl` gave KB-3-1 cytotox inactive, TDP1 cell noCPT 16µM*, HT1080NT lethal -6%, TDP1 cell CPT 8.2µM*, HT1080 IDH1KD tx -3% and KB-V1 MDR tox inactive.
For CCCSc1nc(SCC(=O)NCc2ccccc2)c2c3c(sc2n1)COC(C)(CC)C3 (stereo not given) the results were KB-3-1 cytotox inactive, TDP1 cell noCPT inconclusive, HT1080NT lethal 5%, TDP1 cell CPT inconclusive, HT1080 IDH1KD tx 1% and KB-V1 MDR tox inactive.
COc1ccccc1NC(=O)CSc1nnc2c3ccccc3n(C(C)C)c2n1 was read as TDP1 cell noCPT 4.6µM* and TDP1 cell CPT 3.7µM*.
COc1ccccc1C1CC(=O)NC(C)=C1C(=O)OC1CCCCCC1 (stereo not given) was read as KB-3-1 cytotox inactive, TDP1 cell noCPT 13µM*, TDP1 cell CPT 21µM* and KB-V1 MDR tox inactive.
Screening O=C(NNC(=O)C1[C@H]2CCCC[C@@H]12)Nc1cccc2ccccc12 (stereo not given in full) returned KB-3-1 cytotox inactive, TDP1 cell noCPT inconclusive, HT1080NT lethal -16%, TDP1 cell CPT -11%, HT1080 IDH1KD tx -13% and KB-V1 MDR tox inactive.
For CC1=CC(C)(C)n2c(O)c(N=N)c3cc(C)cc1c32 the results were KB-3-1 cytotox inactive, TDP1 cell noCPT 23µM*, HT1080NT lethal 0%, TDP1 cell CPT inconclusive, HT1080 IDH1KD tx 7% and KB-V1 MDR tox inconclusive.
`O=C(C1CCCN(S(=O)(=O)Cc2ccccc2)C1)N1CCC(Cc2ccccc2)CC1` (stereo not given) gave KB-3-1 cytotox inactive, TDP1 cell noCPT 10µM*, HT1080NT lethal -26%, TDP1 cell CPT 16µM*, HT1080 IDH1KD tx -15% and KB-V1 MDR tox inconclusive.
For COc1ccc(S(=O)(=O)c2cnc3cc(OC)c(OC)cc3c2N2CCCC(C)C2)cc1 (stereo not given) the results were KB-3-1 cytotox inconclusive, TDP1 cell noCPT inconclusive, TDP1 cell CPT inconclusive and KB-V1 MDR tox inactive.
For Cc1cc(-c2ccccc2)n(-c2ccccc2)n1 the results were KB-3-1 cytotox inactive, TDP1 cell noCPT -27%, HT1080NT lethal 12%, TDP1 cell CPT -3%, HT1080 IDH1KD tx 5% and KB-V1 MDR tox inconclusive.
Screening COc1ccc(-c2cc3ccccc3n2CC(O)CN2CCCCC2)cc1 (stereo not given) returned KB-3-1 cytotox inactive, TDP1 cell noCPT -18%, HT1080NT lethal -20%, TDP1 cell CPT -24%, HT1080 IDH1KD tx -11% and KB-V1 MDR tox inactive.
